Assay outcomes deposited in PubChem BioAssay by several laboratories.
BH1578 lux ind: quorum light induction in luxS cqsA deficient V. cholerae; 350,000 tested, 0.16% active; V. cholerae BH1578 lux reporter, luminescence, 6 h; activation, % at 18.7 µM; in the data active means activation mostly above about 9.7%, no sharp cut-off
RecA intein inh: Mtb RecA intein splicing inhibition | P9WHJ3 | cell-free RecA intein splicing, fluorescence | inhibition, % (concentration not given with the values) | 290,000 tested, 0.75% active; in the data active means inhibition above about 30%;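 further: 0% = vehicle wells and 100% = reference inhibitor control wells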
Target sequence (P9WHJ3 whole entry, looked up): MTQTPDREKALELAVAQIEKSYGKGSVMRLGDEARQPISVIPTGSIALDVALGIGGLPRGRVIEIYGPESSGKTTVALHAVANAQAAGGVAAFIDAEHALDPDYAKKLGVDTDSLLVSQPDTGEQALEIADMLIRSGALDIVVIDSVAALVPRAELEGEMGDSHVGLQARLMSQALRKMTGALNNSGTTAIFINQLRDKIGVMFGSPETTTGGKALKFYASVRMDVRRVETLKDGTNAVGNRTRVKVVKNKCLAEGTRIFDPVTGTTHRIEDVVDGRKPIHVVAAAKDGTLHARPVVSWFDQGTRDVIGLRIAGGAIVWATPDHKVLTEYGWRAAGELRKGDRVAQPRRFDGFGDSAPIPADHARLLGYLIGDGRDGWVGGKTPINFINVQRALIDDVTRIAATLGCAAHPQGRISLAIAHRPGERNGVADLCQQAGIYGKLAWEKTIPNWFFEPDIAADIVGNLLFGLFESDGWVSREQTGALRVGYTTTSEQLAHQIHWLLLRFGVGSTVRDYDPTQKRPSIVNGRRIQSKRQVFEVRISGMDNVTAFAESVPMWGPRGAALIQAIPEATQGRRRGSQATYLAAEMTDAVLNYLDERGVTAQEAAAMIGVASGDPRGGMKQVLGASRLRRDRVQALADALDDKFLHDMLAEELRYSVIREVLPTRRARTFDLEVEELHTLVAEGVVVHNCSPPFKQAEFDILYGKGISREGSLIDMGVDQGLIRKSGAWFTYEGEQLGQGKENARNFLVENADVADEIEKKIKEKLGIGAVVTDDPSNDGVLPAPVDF
Mtb UGM inh: blocks M. tuberculosis UGM enzyme. inhibition, % at 10 µM. P9WIQ1. AID 504406. purified UGM, fluorescence polarization probe displacement. 320,000 tested, 0.06% active; in the data active means inhibition above about 10%, passing the limit was not always enough
GDH-TPI counter: GDH-TPI coupled enzyme inhibition counter-screen | inhibition, % at 4.8 µM | 360,000 tested, 1.2% active | AID 588335 | GDH-TPI coupled enzyme counterscreen, NADH absorbance; in the data active means inhibition above about 30%;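 further: 0% = DMSO wells and 100% = wells lacking the enzyme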
Rv3671c inh: inhibits the M. tuberculosis serine protease Rv3671c; inhibition, % at 5.96 µM; 320,000 tested, 0.048% active; P9WHR9; AID 2606; in the data active means inhibition above about 38%;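 further: extracellular domain of Rv3671c used as enzyme; 0% = enzyme with DMSO and 100% = no enzyme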
FBA Mtb inh: Mtb fructose-bisphosphate aldolase inhibition; P9WQA3; 360,000 tested, 2.3% active; inhibition, % at 1 µM; purified M. tuberculosis FBA, fluorescence read-out; in the data active means inhibition above about 27%;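 further: 0% = vehicle and 100% = reference inhibitor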
Active calls of the source: *; i = inactive; · = no result given; + = active, no number. Rows were chosen to be rich in hits. Some 4.1% of all compounds tested hit in one or more screens of this group.

SMILES	BH1578 lux ind	RecA intein inh	Mtb UGM inh	GDH-TPI counter	Rv3671c inh	FBA Mtb inh
O=C1Nc2ccc(S(=O)(=O)N3CCCCCC3)c3cccc1c23	-0.4	-12.6	-2.7	10.9	11.9	5.4
Cn1c(N)nc2nc[nH]c2c1=S	-1.0	·	·	19.4	·	-1.9
COc1cc(/C=C(\C#N)C(=O)N2CCOCC2)ccc1OCc1ccccc1	0.6	1.9	-1.1	12.9	0.5	-3.6
CCc1cc2c(=O)n(-c3ccccc3)c(=S)[nH]c2s1	i	-1.3	4.4	32.3*	-2.0	1.6
Cc1nn(-c2ccccc2)c(Cl)c1C1C(C#N)=C(N)Oc2n[nH]c(C)c21 (centres undefined)	0.9	62.4*	1.2	6.3	2.7	-1.3
CC(=O)c1c(N2CCOCC2)nc(=S)n(-c2ccc([N+](=O)[O-])cc2)c1C	-5.0	-3.5	1.0	7.8	-2.8	5.7
CC(C)Cc1nc(C(N)=O)c2[nH]c(=O)n(-c3ccc(F)cc3)c2n1	-0.3	-1.2	0.8	1.9	-10.1	10.0
N#Cc1c(-c2ccc(Cl)cc2)c(C#N)c(=O)n(N)c1N	-0.3	3.2	2.1	32.7*	3.8	-3.6
O=C(N/N=C/c1ccc(Cl)s1)c1ccccc1[N+](=O)[O-]	-0.8	-1.5	-0.6	30.9*	6.7	0.3
COC(=O)C1=CN(Cc2ccccc2)C=C(C(=O)OC)C1c1cc(F)ccc1F	i	-184.1	1.3	8.0	5.5	121.7*
CC1CCN(C(=O)CN2C(=O)c3cccc4cccc(c34)C2=O)CC1	-0.2	-1.5	1.6	35.4*	-8.9	21.4
CC1CCN(C2(O)C(=O)Nc3ccc(Br)cc32)CC1 (centres undefined)	-0.3	1.6	0.4	4.4	10.4	3.4
COc1ccc2cc3cc(C(=O)NCc4cccnc4)oc3nc2c1	-0.2	-1.2	-0.6	22.7	0.3	+
Cc1c(Cc2ccccc2)c(=O)oc2c(CN(C)C)c(O)c(Cl)cc12	i	-349.1	-1.7	17.2	-0.8	+
Cc1cc(C)n2c(nc3ccccc32)c1C(=O)NN	i	-8.5	-5.3	21.4	6.4	17.7
O=C(C1=NN(c2ccccc2)C2C(=O)N(c3ccc(Cl)cc3)C(=O)C12)c1ccccc1 (centres undefined)	-0.4	·	14.8*	12.3	-14.8	-5.0
CCN(/C=N/c1sc2c(c1C#N)CC(C)(C)NC2(C)C)CC	-2.0	0.4	-2.3	29.6	-0.9	2.1
NCCSC1CC(=O)N(c2ccc(F)cc2)C1=O (centres undefined)	-2.0	-2.6	1.5	-1.5	7.2	-1.3
COc1ccc(/C=C/c2cc(C(=O)O)c3ccccc3n2)cc1	i	0.8	7.4	32.5*	-11.1	3.1
NC(=O)c1cc([N+](=O)[O-])c(Cl)cc1NCc1cccnc1	-8.3	·	0.5	12.3	3.7	3.2
Cc1ccc(/C=N\Nc2cn[nH]c(=O)c2Cl)cc1	-0.3	-1.1	0.7	48.0*	0.8	-1.9
COc1cc(C2C(C#N)=C(N)Oc3n[nH]c(-c4cccs4)c32)cc(OC)c1O (centres undefined)	3.0	10.9	0.1	11.0	-8.2	-9.2
COc1ccc(-c2nc(C#N)c(N3CCC(C(N)=O)CC3)o2)cc1	i	0.0	-0.9	16.2	-3.1	+
Cc1ccc(NS(=O)(=O)c2ccc3c(c2)NC(=O)CCS3)cc1C	-0.9	1.6	-0.9	12.1	-9.4	4.2
CC(C)n1c(=O)c(C=Nc2ccc(S(N)(=O)=O)cc2)c(O)n(Cc2ccco2)c1=O	i	-2.2	-3.2	32.3*	-57.7	-2.1
SMILES	BH1578 lux ind	RecA intein inh	Mtb UGM inh	GDH-TPI counter	Rv3671c inh	FBA Mtb inh
CN(Cc1ccccc1NCC(=O)Nc1ccccc1C#N)C1CCCCC1	-0.2	-0.8	3.0	6.9	-4.1	-1.8
O=C(Nc1nc2ccccc2n1CCN1CCOCC1)c1ccc(Cn2cc([N+](=O)[O-])cn2)o1	-0.3	1.9	-1.2	47.8*	1.0	2.5
Oc1ccc(/C=N\Nc2nncc(-c3ccccc3)n2)cc1	-0.6	-13.0	-0.4	39.7*	6.7	-1.6
O=C(Nc1cccnc1Cl)c1cc2c(s1)-c1ccccc1OC2	5.9	-33.7	-2.5	6.9	-17.8	152.7*
COc1cccc2c(=O)c3c(cnn3C)n(C)c12	i	i	7.0	1.1	-0.4	+
CCS(=O)(=O)C1=NN2C(=N)/C(=C\c3ccc(OC(=O)c4ccco4)cc3)C(=O)N=C2S1	-0.4	32.8*	0.5	21.6	0.7	1.2
COc1ccc2sc(-c3ccc(SC)cc3)c(C#CCO)c2c1	-0.3	·	4.9	15.5	-31.7	26.7
O=C(N/N=C/c1sc(=O)n(-c2ccccc2)c1Cl)c1ccncc1	i	20.4	0.3	35.9*	6.0	-2.6
COc1ccc([N+](=O)[O-])cc1NC(=O)C(C)OC(=O)CC1CCCC1 (centres undefined)	i	·	0.9	4.8	-4.7	-1.0
O=C(NCc1ccc(Cl)cc1)c1cccc(NC2=NC3CS(=O)(=O)CC3S2)c1 (centres undefined)	i	12.8	-0.3	4.8	3.0	-4.7
O=C(CC(=O)N/N=C\c1c(Cl)cccc1Cl)NCc1ccccc1	5.6*	3.2	-2.5	8.9	9.1	-7.3
CCCN=C1N(C)C[C@@H]2[C@@H]3C(=O)N(C)C(=O)[C@@H]3[C@](CC)(C(=O)OC)N12	i	·	·	-15.6	·	1.9
Cc1ccc(C(=O)NNC(=S)NC(=O)c2ccccc2)cc1	-0.4	2.4	0.8	31.0*	1.0	-2.7
O=C(CN1C(=O)NC2(CCCCC2)C1=O)Oc1ccc2ccc(=O)oc2c1	i	·	0.1	14.3	-1.8	+
OC(c1cccc(Cl)c1)c1nc(-c2cc3ccccc3o2)cs1 (centres undefined)	-0.5	·	·	7.1	·	2.6
N#CC1(NC(=O)COC(=O)c2nccnc2N)CCCCC1	-0.2	3.0	2.2	10.2	-1.6	164.8*
COC(=O)c1sc(NC(=O)c2ccc([N+](=O)[O-])o2)c(C#N)c1C	-0.3	-3.3	4.4	32.5*	7.0	-3.6
CC(=O)c1c(OC(=O)c2ccc(C)cc2)c2ccccc2n1C	0.1	6.4	-0.4	13.9	0.4	-1.5
CC(=O)c1cccc(NC(=O)C2CCCN2S(=O)(=O)c2cccs2)c1 (centres undefined)	-0.6	·	·	10.7	·	1.2
CCOc1ccc(Nc2cc(C)nc3ccc(C)cc23)cc1	-0.3	1.8	-0.2	8.6	0.3	0.8
CCC[N+](CC#CCO)(CC#Cc1ccccc1)CCC	-0.8	0.8	-0.1	3.4	1.9	145.8*
Cn1cc(Cc2ccccc2)c(=O)c(Cc2ccccc2)c1	0.9	·	·	-3.2	·	-1.1
FCCCOc1ccc(-c2ccnc3ncnn23)cc1	-0.9	1.4	1.4	0.3	-1.3	+
N#Cc1c(N)n(C2CCCCC2)c2nc3ccccc3nc12	0.9	-88.4	1.0	13.9	-6.5	117.5*
Cc1cc(C)c2c(N)c(C(=O)Nc3ccccc3Cl)sc2n1	-0.4	-1.6	0.4	6.1	2.9	32.8*
CCOCCCN1C(=O)C(=O)N(CC(=O)N2c3ccccc3NC(=O)CC2C)C1=O (centres undefined)	-1.1	·	-2.0	3.0	-2.4	5.6
